Source: PubChem BioAssay
Shown are actives, neighbours in structure and some others; about 8% of the full set was active somewhere.
MARV entry inh – qHTS for inhibitors of binding or entry into cells for Marburg Virus | Potency, µM (doses to about 37.8 µM), actives largely listed as inhibitors | 1.8% of 300,000 active | Marburg virus pseudotyped entry inhibition, cell reporter; calls by dose curve; tested in HEK293 cells
SARS PLpro yeast – qHTS of Yeast-based Assay for SARS-CoV PLP | S. cerevisiae expressing SARS-CoV PLpro, growth rescue | Potency, µM (titrated, usually from 32.9 µM), usual class: activators | 0.19% of 330,000 active; calls by dose curve; also: nearly all actives have a fitted effect of over 55% in size
FMDV inh – High Throughput Screening for Foot and Mouth Disease Virus Antivirals; Potency, µM (titrated, usually from 57.9 µM), usual class: inhibitors; 1.2% of 410,000 active; AID 1159524, 2015; FMDV antiviral cell-based qHTS; calls by dose curve; tested in HEK293T cells; also: read-out not given here; nearly all actives have a fitted effect of over 45% in size
HCMV antiviral – qHTS Assay for inhibitors of the human cytomegalovirus (HCMV); HFF cells, HCMV-luciferase reporter, 72 h; stronger effect = lower value; activity change, negative = inhibition, % at 57.5 µM; 4.5% of 410,000 active; in the data active = activity change below about -60%; inconclusive = no clear call, values can overlap the other calls; inactive = above about -39%
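HFF cells seeded 16 h at 37C, treated with compounds, infected with luciferase-reporter HCMV at MOI 1 PFU/cell; luciferase read at 72 h post infection, normalized to buffer-only and Salinomycin controls.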
LASV entry inh – qHTS for Inhibitors of binding or entry into cells for Lassa Virus; Lassa virus pseudotype entry inhibition, cell reporter; Potency, µM (highest dose often 37.9 µM), most hits filed as inhibitors; 1.2% of 300,000 active; calls by dose curve; tested in HEK293 cells; also: nearly all actives have a fitted effect of over 50% in size
HCV inhibitor – qHTS Assay for Inhibitors of Hepatitis C Virus (HCV). AID 651820, 2012. 3.4% of 340,000 active. Huh7.5.1 HCVcc-Cre infection, luciferase reporter, 44 h. Potency, µM (top dose mostly 41.8 µM), hits mostly inhibitors; active = well fitted inhibition curve with a large enough effect; inconclusive = small, poorly fitted or top-dose-only effect, or another doubt; inactive = no such curve, though single readings can be large or run the other way
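Cells seeded at 1,000/well and cultured 4 h, then compounds added followed by HCVcc-Cre virus (~0.5 moi). After 44 h further culture, luciferase substrate was added, plates held 15 min at room temperature, and luminescence read for 15 sec.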
Hits are given with their value; . = inactive; ? = inconclusive; / = no result given; ! = not active in a repeat; [ ] = dose if it differs, or a comment.

SMILES	MARV entry inh	SARS PLpro yeast	FMDV inh	HCMV antiviral	LASV entry inh	HCV inhibitor
CCCCN(Cc1ccco1)C(=O)c1cc2c(=O)[nH]c3ccc(C)cc3c2s1	/	.	.	?	/	?
CC(=O)NCCNC(=O)CCCc1nnc2n(C)c(=O)c3sccc3n12	.	/	.	.	?	/
O=C(CSc1nccn1C1CCCC1)Nc1ccc(C(F)(F)F)cc1	/	/	.	-62.6	?	/
c1ccc(-c2ccccc2OCCCN2CCCC2)cc1	5.62µM	.	.	.	?	.
Cn1c(=O)oc2cc(S(=O)(=O)N3CCCC(C(=O)N4CCN(c5ccccc5F)CC4)C3)ccc21 (centres undefined)	.	/	20µM	.	.	/
O=C1NC(=O)N(Cc2ccccc2)C(=O)/C1=C/C=C/c1ccco1	/	.	13µM	.	/	?
CCCNC(=O)C1CCN(Cc2cc3ccccc3n2Cc2ccccc2)CC1	/	/	.	.	?	/
CCOC(=O)c1c(NC(=O)c2cccs2)sc(C(=O)N(C)C)c1C	.	.	.	.	.	12.6µM
CCn1c(C)cc(C=C2C(=O)c3ccccc3C2=O)c1C	12.6µM	.	.	.	?	?
CCCCNc1c(-c2ccc(OC)c(Sc3ccc(OC)cc3)c2)nc2ccccn12	/	.	.	/	/	10µM
c1ccc(-c2ccccc2OCCCN2CCCCCC2)cc1	/	.	.	-72.0	/	?
COc1cccc(C2C(=O)N(C3CCCCC3)CC(=O)N2CCc2ccc(OC)c(OC)c2)c1 (centres undefined)	/	/	.	.	.	/
O=C(NCCCN1CCN(c2ccccc2F)CC1)c1nnc(Cc2ccc(Cl)cc2Cl)o1	.	/	.	.	.	/
C=C(C)COc1ccc(-c2[nH]ncc2-c2ccc(Br)cc2)c(O)c1	3.3µM	.	.	-94	?	?
Cc1cc(C)c(NC(=O)CN(C)CC(=O)Nc2cccc(S(=O)(=O)N(C)c3ccccc3)c2)c(C)c1	/	.	?	?	/	10µM
COc1ccc(C(NC(=O)C(C)C)c2ccc3cccnc3c2O)cc1 (centres undefined)	?	?	?	-99.2	2.51µM	2µM
CC(CCc1ccccc1)NC(=O)Cn1c(=O)nc(-c2ccccc2)c2cc(Cl)ccc21 (centres undefined)	/	/	.	.	.	/
COc1ccc(C(=O)Nc2cccc(/C(C)=N/NC(=O)c3ccc([N+](=O)[O-])c(C)c3)c2)cc1OC	?	.	?	.	?	2.8µM
N#C/C(=C\c1ccc(-c2cc(Cl)ccc2Cl)o1)C(=O)Nc1cccc2ncccc12	?	/	/	/	3.7µM	/
O=C(Nc1ccc(Cl)cc1)Nc1csc([N+](=O)[O-])c1	?	.	.	-103	?	?
O=c1oc2ccccc2c(N2CCN(c3ccccc3F)CC2)c1CN1CCCC1	?	/	.	.	?	/
Cc1c(Cl)cccc1NC(=O)CCC(=O)NNC(=O)c1ccccc1	.	.	.	.	.	.
O=C(CN1CCOCC1)Nc1ccc(S(=O)(=O)N2CCCCCC2)cc1	.	.	.	-82.0	.	.
COc1ccc(NC(=O)c2c(NCc3sccc3C)sc3c2CCCCC3)c(OC)c1	/	/	.	.	.	/
Cc1cc(C)cc(NC(N)=S)c1	.	?	.	.	.	.
SMILES	MARV entry inh	SARS PLpro yeast	FMDV inh	HCMV antiviral	LASV entry inh	HCV inhibitor
Cc1ccc(-c2nnc(N3CCC(C)CC3)c3ccccc23)cc1	/	.	?	.	/	?
CCN(CC)CCNc1ccc(CO)c2oc3ccccc3c(=O)c12	/	/	.	-89.5	/	/
Cc1ccc(CNc2nc(C)c(-c3ccn(CCN4CCOCC4)n3)s2)o1	/	/	.	/	/	/
Cc1ccc(S(=O)(=O)CCC(=O)c2ccc(F)cc2)cc1	?	.	?	.	.	.
CC(CCc1ccccc1)NC(=O)COC(=O)c1cc(NS(=O)(=O)c2ccc(Cl)c([N+](=O)[O-])c2)ccc1O (centres undefined)	2.51µM	.	.	.	.	?
CCOC(=O)c1c(NC(=O)/C=C/C(=O)O)sc(C)c1-c1ccc(C(C)(C)C)cc1	10µM	.	18µM	?	?	?
Cc1cc2cc(CNC(=S)Nc3ccc(OC(F)(F)F)cc3)ccc2[nH]1	.	.	.	-75	.	.[8.37 µM]
CCOc1cnn(-c2cc(Oc3ccc(C)cc3)ncn2)c(=O)c1Cl	.	.	.	.	.	.
CC(=O)c1ccc2c3c(cc(C)c2c1)CCCC3	.	/	.	-66.2	.	11.2µM
CC1CCC(C(C)C)C(OCC(O)CN2CCCC(C)C2)C1 (centres undefined)	?	.	?	?	5.62µM	?
NC(=O)Cc1ccccc1Oc1nccc(-c2c(-c3ccc(F)cc3)ncn2C2CCNCC2)n1	/	/	/	/	.	/
COc1ccc(C(=O)NN/C(C)=C/C(=O)C(F)(F)C(F)(F)C(F)(F)F)cc1	?	.	.	.	.	.
Cc1cccc(N2CCN(C(=O)CSc3nc4ccccc4nc3N3CC(C)OC(C)C3)CC2)c1C (centres undefined)	?	.	?	.	?	6.31µM
COc1ccc(OCC(=O)N2c3ccccc3CC2C)c([N+](=O)[O-])c1 (centres undefined)	?	.	.	.	.	?
c1ccc(CCn2nnnc2C(c2cccnc2)N2CCN(c3ccccc3)CC2)cc1 (centres undefined)	?	.	/	-64	?	.
O=C(Nc1ccccc1)C12CC3CC(C1)CC(n1cnc([N+](=O)[O-])n1)(C3)C2	.	.	.	.	.	.
COc1ccc(C(=O)Nn2c(SCC(=O)NCC3CCCO3)nc3ccccc3c2=O)cc1 (centres undefined)	?	.	11µM	?	7.3µM	.
Cc1cc(O)c(C(=O)/C=C/c2cccc([N+](=O)[O-])c2)c(=O)o1	?	.	17.8µM	.	.	.
CC[C@@H](C)[C@@H](CO[C@@H](Cc1ccccc1)C(=O)N[C@@H](CCS(C)(=O)=O)C(=O)OC(C)C)NC[C@@H](N)CS	/	/	.	/	/	/
CCCn1c(=O)c2[nH]c(-c3ccccc3)nc2n(CCC)c1=O	/	/	.	/	/	/
CCCCSCCCNC(=O)c1ccc(CS(=O)(=O)c2ccc(OC)cc2)o1	.	.	.	.	?	?
Cc1ccc(NC(=O)CC2SC(=O)NC2=O)cc1 (centres undefined)	.	?	.	.	.	.
O=C(Nc1cccc(F)c1)C1CCN(S(=O)(=O)c2cccc3nsnc23)CC1	?	/	.	?	?	/
CCCC(=O)Nc1ccc(C(=O)NNC(=S)NC(=O)c2ccc(Br)o2)cc1	.	.	.	.	?	?
Cc1ccc(/C=C/c2ccc3cccc(O)c3n2)s1	?	.	.	.	?	?
